Assay results as given in PubChem BioAssay (NCI).
Compounds without any hit were thinned out: in the full panel of roughly 79,000, 15% have a hit. Unmarked numbers belong to inactive results. The source made the active and inactive calls. No stated cut-off is given here; in the data, active means growth inhibition above about 70%; inactive means the rest.

Assays:
[1] = NCI Yeast Anticancer Drug Screen. Data for the rad50 strain (AID 155);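 further: 0% = growth of vehicle-only cultures of the same strain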; conditions: S. cerevisiae rad50 strain growth inhibition, active compounds read high
Procedure, shortened: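 Cells are treated with compound, grown, and their growth is then scored against vehicle-only cultures of the same repair-deficient yeast strain.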

[2] = NCI Yeast Anticancer Drug Screen. Data for the mec2-1 strain (AID 157); conditions: S. cerevisiae mec2-1 strain, active compounds read high
Procedure, shortened: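 Growth inhibition is read against vehicle-treated controls after compound exposure of the mec2-1 yeast strain, which is defective in DNA damage repair or cell cycle control.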

[3] = NCI Yeast Anticancer Drug Screen. Data for the sgs1 mgt1 strain (AID 161);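 further: 0% = growth of cultures given vehicle only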; conditions: S. cerevisiae sgs1 mgt1 strain, active compounds read high
Procedure, shortened: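 This yeast growth screen uses a strain with defined DNA-repair lesions; compound-treated growth is compared with vehicle-treated growth.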

[4] = NCI Yeast Anticancer Drug Screen. Data for the cln2 rad14 strain (AID 165);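 further: 0% = growth equal to vehicle treated cultures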; conditions: S. cerevisiae cln2 rad14 strain, active compounds read high
Procedure, shortened: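 Growth inhibition, relative to vehicle-treated controls, is the read-out. The test organism is a yeast strain with defined genetic alterations, cln2 rad14.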

[5] = NCI Yeast Anticancer Drug Screen. Data for the bub3 strain (AID 167); conditions: S. cerevisiae bub3 mutant strain, active compounds read high
Procedure, shortened: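 Part of a panel of yeast mutants defective in DNA damage repair or cell cycle regulation. Each strain is grown with compound, and inhibition is calculated relative to solvent-treated cultures.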

[6] = NCI Yeast Anticancer Drug Screen. Data for the mlh1 rad18 strain (AID 175); conditions: S. cerevisiae mlh1 rad18 strain growth inhibition, active compounds read high
Procedure, shortened: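 Cells of a genetically altered yeast strain, deficient in DNA damage repair, were treated with compound. Their growth was then compared with that of vehicle-treated cultures to give inhibition.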

[7] = at 5.0 µM (retest, dose inferred, filed as 0.5)
[8] = at 50.0 µM (retest, dose inferred, filed as 5.0)

| Structure (SMILES) | growth inhibition [1, 7] | growth inhibition [1, 8] | growth inhibition ([1]; at 50.0 µM) | growth inhibition [2, 7] | growth inhibition [2, 8] | growth inhibition ([2]; at 50.0 µM) | growth inhibition [3, 7] | growth inhibition [3, 8] | growth inhibition ([3]; at 50.0 µM) | growth inhibition [4, 7] | growth inhibition [4, 8] | growth inhibition ([4]; at 50.0 µM) | growth inhibition [5, 7] | growth inhibition [5, 8] | growth inhibition ([5]; at 50.0 µM) | growth inhibition [6, 7] | growth inhibition [6, 8] | growth inhibition ([6]; at 50.0 µM) |
| --- | --- | --- | --- | --- | --- | --- | --- | --- | --- | --- | --- | --- | --- | --- | --- | --- | --- | --- |
| Cc1cc2c(cc1Cl)Sc1nnc(C)n1S2(=O)=O | 18% | 81% (active) | 74.8% (active) | 14% | 59% | 71% (active) | 3% | 34% | 62.2% | 17% | 34% | 48.8% | -12% | 85% (active) | 84.3% (active) | 9% | 75% (active) | 75.6% (active) |
| O=C1Nc2ccccc2NC(=O)C(=C(c2ccccc2)c2ccccc2)C1=C(c1ccccc1)c1ccccc1 | 95% (active) | 96% (active) | 46.9% | 94% (active) | 97% (active) | 97.8% (active) | 96% (active) | 98% (active) | 53.1% | 92% (active) | 96% (active) | 97.5% (active) | 95% (active) | 97% (active) | 98% (active) | 96% (active) | 96% (active) | 43.9% |
| C=C1CC(c2ccc(OCCCN3C(=O)c4ccccc4C3=O)c(OC)c2)OC1=O (configuration not stated) | -9% | 97% (active) | 76.3% (active) | 24% | 91% (active) | 88.2% (active) | 1% | 89% (active) | 91% (active) | 11% | 93% (active) | 89.2% (active) | -16% | 95% (active) | 92% (active) | 10% | 97% (active) | 96.8% (active) |
| Cc1ccc(C)c(N2C(=O)C(=O)C(c3nc4ccccc4o3)/C(=N\NC(=O)c3ccccc3O)C2=O)c1 (configuration not stated) | 6% | 21% | 62.3% | 1% | 29% | 55.2% | 7% | 21% | 63% | 8% | 33% | 53.6% | 6% | 29% | 27.4% | 5% | 7% | 71.9% (active) |
| O=c1c(S(=O)(=O)Oc2ccccc2)coc2cc(F)ccc12 | 99% (active) | 100% (active) | 81.7% (active) | 99% (active) | 100% (active) | 86.7% (active) | 99% (active) | 100% (active) | 90.2% (active) | 99% (active) | 100% (active) | 91.5% (active) | 99% (active) | 100% (active) | 91% (active) | 99% (active) | 100% (active) | 93.1% (active) |
| Cc1cc(N2C(=O)CSC2=S)ccc1Cl | -3% | 1% | 61.1% | -4% | -2% | 21.9% | -2% | 8% | 79.2% (active) | -2% | -17% | 12.8% | -6% | -1% | 7.95% | -6% | 0% | 51.2% |
| OC1(CCc2ccccc2)COC(C(F)(F)F)(C(F)(F)F)C1 (configuration not stated) | 18% | 24% | 76.4% (active) | 16% | 18% | 66% | 14% | 23% | 78.4% (active) | 1% | 23% | 52.8% | 5% | 21% | 61.1% | 26% | 30% | 74.8% (active) |
| CN(C)c1cccc(F)c1C(=O)NC(=O)Nc1ccc(Cl)cc1 | 2% | 3% | 79.7% (active) | 1% | 4% | 75.7% (active) | 0% | 7% | 85.9% (active) | 51% | -2% | 72% (active) | 1% | 11% | 83% (active) | 17% | -2% | 91.5% (active) |
| Cc1c(C)n(-c2ccccc2)c2nc(S(C)(=O)=O)nc(S(C)(=O)=O)c12 | 1% | 98% (active) | 71.2% (active) | 8% | 98% (active) | 79.3% (active) | -15% | 95% (active) | 86.3% (active) | 40% | 97% (active) | 86.4% (active) | 0% | 98% (active) | 85% (active) | 31% | 86% (active) | 87.2% (active) |
